Binding signal data for 34 sequences are collected here from paper PMC12820563, “FoxP3 forms a head-to-head dimer in vivo and stabilizes its multimerization on adjacent microsatellites”.

Over roughly 16,000 sequences, “rpm ratio (pull-down/input)” has its median near 0.5; the highest 2% begin near 5.5. Only a selection was taken, and the highest values are over-represented in it overall.

The experiment addresses T1, MBP-FoxP3dN (Mus musculus, UniProt Q99JB6 188-423).
T1 sequence: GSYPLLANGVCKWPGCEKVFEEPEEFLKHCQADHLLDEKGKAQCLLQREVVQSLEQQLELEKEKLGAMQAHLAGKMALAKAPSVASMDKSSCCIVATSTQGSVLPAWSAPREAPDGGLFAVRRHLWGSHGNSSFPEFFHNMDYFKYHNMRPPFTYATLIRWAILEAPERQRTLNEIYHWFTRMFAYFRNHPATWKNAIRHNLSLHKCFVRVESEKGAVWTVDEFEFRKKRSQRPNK
The experiment in a line: PD-seq (MBP pull-down with sequencing); 20 mM Tris-HCl pH 7.5, 100 mM NaCl, 1.5 mM MgCl2, 0.4 uM protein, 0.1 uM dsDNA library, 30 min, room temperature, amylose pull-down; high values mean tight binding. The settings on record: protein: recombinant; tags: His6-MBP; chain copies: 2; dsDNA, one strand shown. An outline of the steps:
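Protein and DNA were mixed at 0.4 µM and 0.1 µM and held for 30 min at room temperature in Tris pH 7.5 buffer with NaCl and MgCl2; the protein was a His6-MBP-tagged, N-terminally truncated mouse FoxP3 or FoxP1 fragment from E. coli, and the DNA a Klenow-filled double-stranded degenerate library. Amylose resin captured the complexes, which were washed three times. Binding is read as reads-per-million enrichment of pull-down versus input after Illumina sequencing, with replicates pooled.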
Consider “GATGATTGTTCTCCCAGCTGATGAATTGACTCCCTCGAGTAAACAAATTTTCCTAATCTTTCTGTTCAAGCGCCATCTAC”, for which the binding signal was 0.386 RPM ratio (pull-down/input).

For the sequence “GATGATTGTTCTCCCAGCTGATGAATTAGGTCCTTCGAGTAAACAAATTTTCCTAATCTTTCTGTTCAAGCGCCATCTAC”, the binding signal was 0.354 RPM ratio (pull-down/input).

As to “GATGATTGTTCTCCCAGCTGATGAATTATTATTGTCGAGTAAACAAATTTTCCTAATCTTTCTGTTCAAGCGCCATCTAC”, the binding signal is 2.61 RPM ratio (pull-down/input).

Turning to “GATGATTGTTCTCCCAGCTGATGAATTGTCTTACTCGAGTAAACAAATTTTCCTAATCTTTCTGTTCAAGCGCCATCTAC”, the binding signal is 0.469 RPM ratio (pull-down/input).

In the case of “GATGATTGTTCTCCCAGCTGATGAATTGCAGCAATCGAGTAAACAAATTTTCCTAATCTTTCTGTTCAAGCGCCATCTAC”, the binding signal is 2.72 RPM ratio (pull-down/input).

Consider “GATGATTGTTCTCCCAGCTGATGAATTTCTGCATTCGAGTAAACAAATTTTCCTAATCTTTCTGTTCAAGCGCCATCTAC”, for which the binding signal is 6.35 RPM ratio (pull-down/input).

On to “GATGATTGTTCTCCCAGCTGATGAATTTATTTACTCGAGTAAACAAATTTTCCTAATCTTTCTGTTCAAGCGCCATCTAC”, for which the binding signal is 6.74 RPM ratio (pull-down/input).

On to “GATGATTGTTCTCCCAGCTGATGAATTGAATGATTCGAGTAAACAAATTTTCCTAATCTTTCTGTTCAAGCGCCATCTAC”, for which the binding signal was 0.737 RPM ratio (pull-down/input).

“GATGATTGTTCTCCCAGCTGATGAATTGTAGACATCGAGTAAACAAATTTTCCTAATCTTTCTGTTCAAGCGCCATCTAC”: the binding signal was 0.874 RPM ratio (pull-down/input).

Regarding “GATGATTGTTCTCCCAGCTGATGAATTACTGAGCTCGAGTAAACAAATTTTCCTAATCTTTCTGTTCAAGCGCCATCTAC”, the binding signal is 0.258 RPM ratio (pull-down/input).

On to “GATGATTGTTCTCCCAGCTGATGAATTTGTGCGTTCGAGTAAACAAATTTTCCTAATCTTTCTGTTCAAGCGCCATCTAC”, for which the binding signal was 3.7 RPM ratio (pull-down/input).

Turning to “GATGATTGTTCTCCCAGCTGATGAATTCGAGCATTCGAGTAAACAAATTTTCCTAATCTTTCTGTTCAAGCGCCATCTAC”, the binding signal was 4.97 RPM ratio (pull-down/input).

In the case of “GATGATTGTTCTCCCAGCTGATGAATTTGTATTGTCGAGTAAACAAATTTTCCTAATCTTTCTGTTCAAGCGCCATCTAC”, the binding signal is 6.39 RPM ratio (pull-down/input).

In the case of “GATGATTGTTCTCCCAGCTGATGAATTGTGTTAGTCGAGTAAACAAATTTTCCTAATCTTTCTGTTCAAGCGCCATCTAC”, the binding signal was 5.98 RPM ratio (pull-down/input).

In the case of “GATGATTGTTCTCCCAGCTGATGAATTCTGGCCATCGAGTAAACAAATTTTCCTAATCTTTCTGTTCAAGCGCCATCTAC”, the binding signal was 1.12 RPM ratio (pull-down/input).

As for “GATGATTGTTCTCCCAGCTGATGAATTACTTCTATCGAGTAAACAAATTTTCCTAATCTTTCTGTTCAAGCGCCATCTAC”, the binding signal is 0.347 RPM ratio (pull-down/input).

Regarding “GATGATTGTTCTCCCAGCTGATGAATTTTTTGCTTCGAGTAAACAAATTTTCCTAATCTTTCTGTTCAAGCGCCATCTAC”, the binding signal is 0.306 RPM ratio (pull-down/input).

For the sequence “GATGATTGTTCTCCCAGCTGATGAATTGACACATTCGAGTAAACAAATTTTCCTAATCTTTCTGTTCAAGCGCCATCTAC”, the binding signal was 0.772 RPM ratio (pull-down/input).

Turning to “GATGATTGTTCTCCCAGCTGATGAATTCGTATGCTCGAGTAAACAAATTTTCCTAATCTTTCTGTTCAAGCGCCATCTAC”, the binding signal was 2.01 RPM ratio (pull-down/input).

In the case of “GATGATTGTTCTCCCAGCTGATGAATTTACTTCTTCGAGTAAACAAATTTTCCTAATCTTTCTGTTCAAGCGCCATCTAC”, the binding signal is 0.632 RPM ratio (pull-down/input).

In the case of “GATGATTGTTCTCCCAGCTGATGAATTTGATGACTCGAGTAAACAAATTTTCCTAATCTTTCTGTTCAAGCGCCATCTAC”, the binding signal was 3.97 RPM ratio (pull-down/input).

On to “GATGATTGTTCTCCCAGCTGATGAATTTTGTGATTCGAGTAAACAAATTTTCCTAATCTTTCTGTTCAAGCGCCATCTAC”, for which the binding signal is 5.26 RPM ratio (pull-down/input).

As to “GATGATTGTTCTCCCAGCTGATGAATTTACAGGATCGAGTAAACAAATTTTCCTAATCTTTCTGTTCAAGCGCCATCTAC”, the binding signal was 0.329 RPM ratio (pull-down/input).

For the sequence “GATGATTGTTCTCCCAGCTGATGAATTCTTTGTTTCGAGTAAACAAATTTTCCTAATCTTTCTGTTCAAGCGCCATCTAC”, the binding signal was 0.575 RPM ratio (pull-down/input).

With “GATGATTGTTCTCCCAGCTGATGAATTACAAGCTTCGAGTAAACAAATTTTCCTAATCTTTCTGTTCAAGCGCCATCTAC”, the binding signal was 0.518 RPM ratio (pull-down/input).

With “GATGATTGTTCTCCCAGCTGATGAATTTGTTAGCTCGAGTAAACAAATTTTCCTAATCTTTCTGTTCAAGCGCCATCTAC”, the binding signal is 6.55 RPM ratio (pull-down/input).

For “GATGATTGTTCTCCCAGCTGATGAATTTGTTTGGTCGAGTAAACAAATTTTCCTAATCTTTCTGTTCAAGCGCCATCTAC”, the binding signal was 7.49 RPM ratio (pull-down/input).

In the case of “GATGATTGTTCTCCCAGCTGATGAATTTTACGATTCGAGTAAACAAATTTTCCTAATCTTTCTGTTCAAGCGCCATCTAC”, the binding signal was 0.308 RPM ratio (pull-down/input).

In the case of “GATGATTGTTCTCCCAGCTGATGAATTGGTGAGGTCGAGTAAACAAATTTTCCTAATCTTTCTGTTCAAGCGCCATCTAC”, the binding signal is 0.385 RPM ratio (pull-down/input).

On to “GATGATTGTTCTCCCAGCTGATGAATTATTTGACTCGAGTAAACAAATTTTCCTAATCTTTCTGTTCAAGCGCCATCTAC”, for which the binding signal was 0.481 RPM ratio (pull-down/input).

As for “GATGATTGTTCTCCCAGCTGATGAATTTTTGCATTCGAGTAAACAAATTTTCCTAATCTTTCTGTTCAAGCGCCATCTAC”, the binding signal was 6.58 RPM ratio (pull-down/input).

In the case of “GATGATTGTTCTCCCAGCTGATGAATTGAACTGGTCGAGTAAACAAATTTTCCTAATCTTTCTGTTCAAGCGCCATCTAC”, the binding signal was 0.209 RPM ratio (pull-down/input).

On to “GATGATTGTTCTCCCAGCTGATGAATTTATTTTGTCGAGTAAACAAATTTTCCTAATCTTTCTGTTCAAGCGCCATCTAC”, for which the binding signal was 5.94 RPM ratio (pull-down/input).

“GATGATTGTTCTCCCAGCTGATGAATTTGTACCTTCGAGTAAACAAATTTTCCTAATCTTTCTGTTCAAGCGCCATCTAC”: the binding signal is 2.49 RPM ratio (pull-down/input).
